In PubChem BioAssay AID686979 (National Center for Advancing Translational Sciences (NCATS), 2013):
In all, about 420,000 compounds went through this assay and about 50,000 (12%) were called active. A call without a number means that no potency is given here. About 26% were inconclusive and are not listed. Calls come from the whole dose curve; as a rule, active = well fitted inhibition curve with a large enough effect; inconclusive = small, poorly fitted or top-dose-only effect; inactive = flat fitted curve, though single readings scatter. The full list was thinned out, with actives kept by preference.

Experiment: qHTS for Inhibitors of human tyrosyl-DNA phosphodiesterase 1 (TDP1): qHTS in cells in presence of CPT; note: nearly all actives have a fitted effect of over 55% in size
Conditions: chicken DT40 Tdp1-/-;hTDP1 cells + 20 nM CPT, ATP luminescence, 48 h; series mostly up to 46.2 µM
How it was run: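 Chicken DT40 Tdp1-/- cells complemented with human TDP1, 400 cells/well, exposed to compounds plus 20 nM camptothecin for at least 48 h at 37 C; viability read as ATP content by CellTiter-Glo luminescence.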
Potency is the fitted concentration of half-maximal effect.

Compound | Potency
Cc1[nH]c2ccccc2c1C(=O)CN1CC(C)CC(C)C1 (stereo not drawn) | 11.6 µM (active)
CN1CCN(C(=O)c2ccc(-c3ccc(Br)cc3)o2)CC1 | inactive
COc1ccc(/C=N/NC(=O)CNC(=O)c2ccc(S(=O)(=O)N3CCCC3)cc2)c(OC)c1 | inactive
CC(=O)Nc1cccc(-c2cc3nc(NCc4cccnc4)n(C)c(=O)c3s2)c1 | inactive
Cc1cc2nc3n(c2cc1C)CC1CC(C(=O)NCCC(C)C)N(C)C31 (stereo not drawn) | inactive
NC(=O)c1nsc(C(=O)N(CCCN2CCOCC2)C(C(=O)NC2CCCCC2)c2ccc(Cl)cc2)c1N (stereo not drawn) | inactive
Cn1nnc2cc(C(=O)NCCC3=CCCCC3)ccc21 | inactive
CC(C)(C)SCCSC1=CC(=O)CC(c2ccccc2)C1 (stereo not drawn) | inactive
CCc1cc2c(=O)c(-c3nc4ccccc4n3C)c(CCCC(=O)O)oc2cc1OC(=O)C(C)(C)C | inactive
Cc1ccc(-c2nn3c(=O)cc(CN4CCN(S(=O)(=O)c5ccc(Cl)cc5)CC4)nc3s2)cc1 | inactive
Cc1c(C=O)c2ccccc2n1CC(=O)O | inactive
O=C(Nc1nccs1)C1CCCN1S(=O)(=O)c1cccc2cccnc12 (stereo not drawn) | inactive
COc1ccc(NC(=O)CN(C)C(=O)c2cc(C)oc2C)cc1 | inactive
CCCn1c(N)c(N(CCOC)C(=O)C2CCCC2)c(=O)[nH]c1=O | inactive
Cc1ccc(-c2ccc(CCC(=O)O)n2-c2ccc(C(N)=O)cc2)cc1 | inactive
Cc1c(Cl)cccc1NC(=S)NCc1ccc2c(c1)OCO2 | inactive
Cc1ccc2nc(/C(C#N)=C/c3ccc(-c4ccc(C(=O)OC(C)C)cc4)o3)[nH]c2c1 | 7.31 µM (active)
CC(Nc1nc(N2CCN(CCO)CC2)nc2ccccc12)c1ccccc1 (stereo not drawn) | inactive
C=CCn1nc(-c2ccccc2)c2c(C)onc2c1=O | inactive
Cn1c(C(=O)Nc2cccc(C(F)(F)F)c2)cc2c(=O)n3ccccc3nc21 | 14.6 µM (active)
Cc1ccc(OCC(=O)Nc2ccc(OCc3cc(=O)n4c(C)csc4n3)cc2)cc1C | inactive

Compound | Potency
COC(=O)c1ccc(/C=C/c2c(-c3ccc(OC)cc3)sc3ccccc23)cc1 | 14.6 µM (active)
CCOc1ccccc1NC(=O)NC1CCCCCCC1 | inactive
Cc1ccc(-n2ncc3c(=O)[nH]cnc32)c(C)c1 | inactive
COc1cccc(-c2nc(CS(=O)(=O)CC(=O)N3CCN(c4cc(C)ccc4C)CC3)c(C)o2)c1 | 3.26 µM (active)
COc1ccc(S(=O)(=O)N2CCN(C(=O)c3cc(C)oc3C)CC2)cc1 | inactive
COC(=O)c1c(NC(=O)c2cc(=O)c3c(C)cc(C)cc3o2)sc2c1CCCC2 | inactive
COc1cccc(CN(C)CC(O)COC(c2ccccc2)c2ccccc2C)c1 (stereo not drawn) | 20.6 µM (active)
CC1CCC(NC(=O)CNC(=O)c2ccc3ccccc3c2)CC1 (stereo not drawn) | inactive
CC(C)[C@H](NC(=O)c1ccccc1F)C(=O)Nc1cccc(S(=O)(=O)N2CCOCC2)c1 | inactive
C=CCOc1ccc(/C=C/C(=O)OC(C)C(=O)Nc2ccc(NC(C)=O)cc2)cc1 (stereo not drawn) | inactive
Cc1cc(OC(C)C(=O)NC2CC(C)(C)NC(C)(C)C2)c2c(C)cc(=O)oc2c1 (stereo not drawn) | inactive
Cc1c(NC(=O)Nc2cccc([N+](=O)[O-])c2)c(=O)n(-c2ccccc2)n1C | inactive
COc1cc(C2C3=C(CCCC3=O)OC3=C2C(=O)CCC3)ccc1OCC(=O)Nc1ccccc1 | inactive
Cc1cc(C)c2nc(-c3cccnc3)cc(C(=O)Nc3ccc(S(=O)(=O)Nc4onc(C)c4C)cc3)c2c1 | inactive
COc1cccc(NC(=S)C(C#N)=C2N(C)c3ccccc3N2C)c1 | inactive
CCOc1ccccc1NC(=S)N1CCN(c2cccc(C)c2C)CC1 | 11.6 µM (active)
Cc1cccc(N2CCN(c3ccc(C(=O)O)cc3NC(=O)c3ccccc3F)CC2C)c1 (stereo not drawn) | 23.1 µM (active)
CN(CC(=O)Nc1ccccc1F)S(=O)(=O)c1ccc2c(c1)c(=O)n(C)c(=O)n2C | inactive
COc1ccc(CCN2C(=O)N(c3cccc(OC)c3)C(=O)C2CC(=O)Nc2ccccc2)cc1 (stereo not drawn) | 18.4 µM (active)
N#Cc1ccc(CSc2ncccn2)cc1 | inactive
COc1ccc(CC(NC(C)=O)C(=O)N2CCN(C(=O)Nc3cccc(Cl)c3)CC2)cc1OC (stereo not drawn) | inactive

Compound | Potency
Cc1nc2cnc(Nc3ccccc3)nc2n(Cc2ccc(F)cc2)c1=O | inactive
COc1cccc(/C=N\Nc2nncc(-c3ccccc3)n2)c1 | inactive
Cc1ccc(CN2CCN(Cc3cccc(C)n3)CC2CCO)cc1 (stereo not drawn) | inactive
CN(C)S(=O)(=O)c1cccc(C(=O)OCC(=O)N2CCCC2=O)c1 | inactive
COc1cc(=O)n2c(c1C(=O)NC(C)c1ccco1)CCN(C(=O)c1cn3ccc(C)cc3n1)CC2 (stereo not drawn) | inactive
N#CC1=C(N)Oc2[nH]c(=S)[nH]c(=O)c2C12C(=O)Nc1ccccc12 (stereo not drawn) | inactive
Cc1cccc(C(=O)Nc2ccc(CC(=O)O)cc2)c1 | inactive
O=C(Nc1ccccc1C(=O)NCC1CCCO1)c1ccccc1F (stereo not drawn) | inactive
CCn1c(CC(=O)Nc2ccccc2C)nnc1SCC(=O)NC1=NCCS1 | inactive
CCOc1ccc(/C=N/Nc2nncc(-c3ccccc3)n2)cc1OC | 16.4 µM (active)
CC[C@@]12C(=O)N(c3ccccc3)C(=O)N1[C@H](c1ccc(Br)cc1)[C@@H]1C(=O)N(C(C)(C)C)C(=O)[C@@H]12 | 16.4 µM (active)
O=C(O)CC/C(=N\NC(=O)c1ccc(F)cc1)c1ccc(Br)cc1 | inactive
COc1ccc(CNC(=O)COc2cccnc2[N+](=O)[O-])cc1 | inactive
O=C(NCC(c1cccnc1)N1CCc2ccccc21)c1cccc(C(F)(F)F)c1 (stereo not drawn) | 16.4 µM (active)
N#Cc1cccc(CSc2ncnc(N)n2)c1 | inactive
COc1ccc(CN(CC(=O)NC2CCCC2)C(=O)CCC(=O)Nc2cc(C)on2)cc1 | inactive
O=C(CSc1nc2ccccc2c(=O)n1Cc1ccc(F)cc1)NCC1CCCO1 (stereo not drawn) | inactive
CCCn1c(NCc2ccccc2F)nc2ccccc21 | inactive
CC(C)c1ccc(NS(=O)(=O)c2ccc3[nH]cc(C(=O)NC4CCCC4)c(=O)c3c2)cc1 | inactive
CC(=O)NC(Cc1ccccc1)C(=O)NC1CCN(c2ncccc2[N+](=O)[O-])CC1 (stereo not drawn) | inactive
C=CCOc1ccc(C(=O)Nc2ccccc2C(=O)N2CCCC2)cc1 | inactive
